# High-throughput results deposited in PubChem BioAssay by University of Kansas High Throughput Screening Laboratory.
# mHTT CaM bind – inhibitors of human mutant huntingtin-calmodulin interaction. AlphaScreen His-mHTT/GST-CaM binding, luminescence. inhibition, % at 15 µM. actives 3.6% (n = 190,000)
# Pf apPOL inh – Pf-apPOL DNA polymerase inhibition. actives 0.25% (n = 210,000). Recombinant Pf-apPOL, molecular beacon fluorescence, 1.5 h. AID 1794808. inhibition, % at 10 µM
# Numbers stand for hits; n = inactive; x = not tested or not shown. In the library only some 3.6% were active in any assay of this set; here they are far more common. No stated cut-off is given here; in the data, active means inhibition above about 50%; inactive means the rest.
SMILES,mHTT CaM bind,Pf apPOL inh
CCN(CC)c1ccc(C2Oc3nc(SC)nnc3-c3ccccc3N2C(C)=O)c(OC)c1 (centres undefined),59,n
CC1CC(C)(C)Nc2ccc(O)cc21 (centres undefined),n,x
Cc1nc2ccccn2c1-c1csc(Nc2ccc(N)cc2)n1,62.8,n
CCC(C)(C)c1ccc(OCC(O)CN2CCOCC2)c(C(C)(C)CC)c1 (centres undefined),94,n
Cc1ccc(OCC(=O)N2CCCC2c2nc(-c3cccc(C)c3)no2)cc1 (centres undefined),80,n
O=C(NCc1ccco1)Nc1ccc2nc(-c3ccco3)c(-c3ccco3)nc2c1,96,n
COc1cc(C)c(C)cc1S(=O)(=O)NCCc1csc(-c2ccc(F)cc2)n1,52.7,n
O=C(Nc1cccc(F)c1)N1CCC2(CC1)Nc1cc(F)ccc1-n1cccc12,87,n
COc1ccc(N2C(=O)CSC2c2ccc(OC(F)F)cc2)c(OC)c1 (centres undefined),n,n
COC(=O)c1ccc(NC(=O)C2CCN(c3cc(C(=O)N4CCCC4)ccn3)CC2)cc1,n,n
COc1ccc(-c2coc3c4c(ccc3c2=O)OCN(C2CCCCC2)C4)cc1,n,n
O=C1Nc2ccccc2/C1=C/c1ccc(Cl)cc1Cl,n,n
COc1ccccc1NC1=CC(=NS(=O)(=O)c2ccc(C)cc2C)c2ccccc2C1=O,92,n
Cc1ccc(Nc2cc(C)nc(-c3ccccc3O)n2)cc1,n,n
COc1ccc(-n2c(/C=C/c3cccc(OC)c3O)nc3ccccc3c2=O)cc1OC,n,n
COc1ccccc1C1(CNC(=O)C(=O)NCCC2=CCCCC2)CCOCC1,n,n
CCN(CCC#N)c1ccc(N=Nc2ccc([N+](=O)[O-])cc2)cc1,53,n
CCCC(=O)NC(c1ccccc1OC)c1ccc2cccnc2c1O (centres undefined),99.0,n
COc1ccc([N+](=O)[O-])cc1C1=N/C(=C/c2ccc(C)cc2)C(=O)O1,n,n
COCOCCn1cc(CN2CCS(=O)(=O)N(Cc3ccc(-c4ccccc4)cc3)C(C(C)C)C2=O)nn1 (centres undefined),54,n
COC(=O)c1cccc(C(=O)N2CCN(c3cc(C)ccc3C)CC2)n1,n,n
CCNc1cc(N2CCC(CCC(=O)NCc3cc(F)ccc3F)CC2)ncn1,n,n
COc1ccccc1-c1cc(C(=O)NCc2ccccn2)n(C)n1,100,n
CC(Nc1cc(N2CCN(C(=O)c3ccco3)CC2)ccc1[N+](=O)[O-])c1ccccc1 (centres undefined),56,n
O=C(Nc1ccc(F)c(Cl)c1)C1CCCN(S(=O)(=O)c2cccs2)C1 (centres undefined),n,n
SMILES,mHTT CaM bind,Pf apPOL inh
COc1cccc(CN2CCCCC2c2nc(C(C)C)no2)c1 (centres undefined),n,n
O=[N+]([O-])c1ccccc1C=Nc1cccc(N=Cc2ccccc2[N+](=O)[O-])c1,n,n
Cc1nn(-c2ccccc2)nc1CNC(=O)c1cc2c(C)nn(C)c2s1,x,n
O=C(c1ccc(C(F)(F)F)cc1)N1CCc2c(nc[nH]c2=O)C1,n,n
CCN(CC)C(=O)c1cc2c(n1C)CCN(Cc1ccc(F)cc1)C2,n,n
CCOc1ccccc1C(=O)N1CC(=O)Nc2ccc(Cl)cc2C1c1ccc(F)cc1 (centres undefined),n,n
CC(CC(=O)N1CCN(c2cccc(Cl)c2)CC1)c1ccccc1 (centres undefined),n,n
O=C(Nc1nnc(-c2ccsc2)o1)C1(c2ccccc2)CCOCC1,100,n
CCn1cc(-c2nc(C)c(C(=O)N3CCOCC3)s2)c2cccnc21,n,n
O=C(Nc1ccc2oc(-c3ccc(Cl)cc3)nc2c1)c1ccccc1F,n,n
Cc1cccc(NC(=O)N2CCc3c(c(COCc4cccc(F)c4)nn3C)C2)c1,n,n
C=CCc1ccc(OCC(O)CN2CCN(c3ccc(OC)cc3)CC2)c(OC)c1 (centres undefined),51,n
COCCCNC(=O)c1ccc2nc(-c3cccs3)c(-c3cccs3)nc2c1,n,n
COc1ccc(S(=O)(=O)N2CCN(c3ccc(N4CCCC4)nn3)CC2)cc1Cl,72,n
COc1cccc(C(CNC(=O)C(=O)Nc2ccon2)N2CCOCC2)c1 (centres undefined),n,n
O=C(CN1CCN(CC(=O)Nc2ccccc2C(F)(F)F)CC1)Nc1ccccc1Cl,n,n
O=C(c1ccc(-c2csc(C3CC3)n2)cc1)N1CCCC1,n,n
O=C(c1nn2c(c1Cl)NC(c1cccs1)CC2C(F)(F)F)N1CCCC1 (centres undefined),n,n
COc1ccc(Cl)cc1N(CC(=O)N1CCN(Cc2ccccc2)CC1)S(C)(=O)=O,n,n
O=C(c1ccccc1)N1CCN(c2ccc([N+](=O)[O-])cc2Cl)CC1,n,n
CCOC(=O)N1CCN(C(=O)C2C3CC4OC(=O)C2C4C3)CC1 (centres undefined),n,n
O=C(NC1CCCc2ccccc21)C1CCN(Cc2c[nH]c3ccccc23)CC1 (centres undefined),70,n
COc1ccc2c(c1)Nc1ccccc1S2,62.7,x
N#Cc1c(-c2ccccc2)cc(-c2ccco2)c(C#N)c1N,55.3,n
C[C@@H](c1ccccc1)N1C[C@@H](COCc2ccccc2)Oc2cc(N3CC[C@H](O)C3)ccc2S1(=O)=O,55.4,n
SMILES,mHTT CaM bind,Pf apPOL inh
CC(C)(C)c1ccc(C(=O)N2CCN(c3ccccc3[N+](=O)[O-])CC2)cc1,n,n
c1ccc(C2CC(c3ccco3)n3cnnc3N2)cc1 (centres undefined),n,n
CC(C)CCNC(=O)c1cn2ccccc2n1,n,n
CCc1cccc2c3c([nH]c12)CCC(NC(=O)CC1C=CCC1)C3 (centres undefined),57,n
CC1=Nc2ccccc2C1=Cc1c(O)n(-c2ccc(Cl)cc2)c(=O)[nH]c1=O,n,n
CC1CCN(CC(=O)N2N=C(c3ccccc3Cl)CC2c2cccn2C)CC1 (centres undefined),84,n
COc1cc(CN2CCc3c([nH]c4ccccc34)C2)c([N+](=O)[O-])cc1OC,66,n
CCCNc1cc(N2CCCC(CCC(=O)NCCOC)C2)ncn1 (centres undefined),n,n
Brc1ccc2[nH]c3c(c2c1)CCCCC3,53,x
CC1=C(C(=O)Nc2ccc(F)c(F)c2)C(c2ccccc2Br)NC(=O)N1 (centres undefined),n,n
Cc1cccc(NC(=O)CSc2cn(CCNC(=O)c3ccc(F)cc3)c3ccccc23)c1,n,n
Fc1ccccc1CN1CCN(Cc2ccccn2)CC1,n,n
CC1(C)C2CCC1(C)C(NC(=O)CCOCCC(N)=O)C2 (centres undefined),n,x
Oc1c(C(Nc2cccc(Cl)c2)c2ccccn2)ccc2cccnc12 (centres undefined),100.0,n
O=C(NCc1ccc(F)cc1)c1ccc2c(cnn2CC(=O)N2CCCCCC2)c1,n,n
CN(C)CCNC(=O)COc1ccc(C23CC4CC(CC(C4)C2)C3)cc1,95.4,n
CCOC(=O)N1CCN(C(c2cccs2)c2c(O)cc(C)n(CC)c2=O)CC1 (centres undefined),n,n
O=C1NC(c2cccs2)Nc2sc3c(c21)CCCC3 (centres undefined),n,n
COc1ccc(-c2csc(N)n2)cc1OC,n,n
CCN(CC)C(=O)c1ccc(CN2C(=O)COc3ccc(C)cc32)cc1,n,n
O=C(NCCc1ccoc1)C12CC3CC(CC(C3)C1)C2,n,n
